Source: PubChem BioAssay
FBW7 act = activators of human E3 ligase FBW7; Q969H0; AlphaScreen FBW7–phospho-cyclin E peptide binding, activator screen; normalized activity (activation), % at 26.1 µM; 650,000 compounds, 0.13% hits; in the data active = normalized activity above about 1.9%;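 also: purified mutant Fbw7 with reduced substrate affinity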
MITF inh = human MITF inhibition, primary screen; O75030; AlphaScreen MITF homodimerization, bead proximity signal; inhibition, % at 2.6 µM; 650,000 compounds, 0.91% hits; in the data active = inhibition above about 50%;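 also: 0% = vehicle wells with protein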
TEAD-YAP block = TEAD-YAP interaction inhibition | AID 1259422 | 640,000 compounds, 1.4% hits | HEK-TIYL cells, TEAD-Gal4/YAP UAS-luciferase luminescence | inhibition, % at 9.12 µM; in the data active = inhibition above about 32%;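 also: 0% = median of test compound wells and 100% = reference inhibitor wells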
GPR151 ag = activators of human GPR151; Q8TDV0; PathHunter beta-arrestin GPR151 cells, luminescence; activation, % at 11.2 µM; 650,000 compounds, 1% hits; in the data active = activation above about 4.9%;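 also: 0% = median of compound wells and 100% = cells with positive control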
Target sequence (Q8TDV0 whole entry, looked up): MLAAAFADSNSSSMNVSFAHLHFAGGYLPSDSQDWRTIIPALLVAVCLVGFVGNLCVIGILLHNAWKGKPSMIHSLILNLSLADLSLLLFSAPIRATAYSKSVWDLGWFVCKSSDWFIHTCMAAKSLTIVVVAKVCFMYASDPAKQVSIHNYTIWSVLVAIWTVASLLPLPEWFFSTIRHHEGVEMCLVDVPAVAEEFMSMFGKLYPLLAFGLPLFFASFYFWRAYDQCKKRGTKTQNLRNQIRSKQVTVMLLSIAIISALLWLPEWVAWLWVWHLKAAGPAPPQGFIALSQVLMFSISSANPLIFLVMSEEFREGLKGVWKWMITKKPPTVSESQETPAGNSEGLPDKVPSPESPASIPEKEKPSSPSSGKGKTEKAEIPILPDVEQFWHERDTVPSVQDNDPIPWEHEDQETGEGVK
MITF inh conf = confirmation of human MITF inhibitors | shares compounds with MITF inh | 4,700 compounds, 16% hits | AlphaScreen MITF homodimerization, biotin/His-MITF beads | inhibition, % at 2.6 µM;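 active = inhibition above a cutoff derived from the DMSO control wells, cut at about 28% in these data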;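 also: 0% = MITF dimer wells with DMSO only; inhibitors lower the bead chemiluminescence by keeping MITF from dimerizing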
AlphaScreen DR = AlphaScreen optical interference, dose response counter-screen | AlphaScreen optical interference counterscreen, cell-free | 480 compounds, 6% hits | shares compounds with MITF inh | IC50, µM; call rule not given here
AlphaScreen intf2 = optically interferes with AlphaScreen signal. shares compounds with MITF inh. LysRS AlphaScreen counterscreen, signal interference, triplicate. inhibition, % at 2.6 µM. 4,700 compounds, 7.6% hits. AID 1259376;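 active = inhibition above a cutoff derived from the DMSO control wells, cut at about 30% in these data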
Active calls of the source: *; x = not tested or not shown; ! = not active in a repeat. Hits are enriched below; roughly 3.5% of the tested compounds scored in any of these assays.

SMILES	FBW7 act	MITF inh	TEAD-YAP block	GPR151 ag	MITF inh conf	AlphaScreen intf2	others
Cc1cc(C(=O)N2CCC(c3nc4ccccc4s3)CC2)nn1C	0	2	-4	1	x	x
CCOC(=O)c1c(NC(=O)CN(C)C)sc2c1CC(C)(C)NC2(C)C	0	40	10	2	x	x
c1ccc(Nc2nc(Nc3ccccc3)c3ncn(-c4ccsc4)c3n2)cc1	0	11	7	1	x	x
COc1cccc(C(=O)N2CCN(Cc3ccccn3)CC2)c1	0	92*	-8	-1	-11	1
CC(=O)Nc1cccc(-c2csc(NCc3ccccc3)n2)c1	0	85*	-4	0	9	9
CC(=O)c1ccc2c(c1)CC(c1nc3ncc(-c4ccnc(N)n4)cc3[nH]1)CO2 (stereo not given)	1	51*	11	2	23	-12
CC(C)C[C@H]1NC(=O)[C@@H]2C[C@H](NCc3nc(-c4ccc(F)cc4)cs3)CN2C1=O	0	-14	-2	-1	x	x
O=C1CCCC2=C1C(c1cccs1)N(C(=O)c1ccccc1)c1ccccc1N2 (stereo not given)	0	2	4	-1	x	x
CCOC(=O)C(=O)C(C#N)c1ccccc1 (stereo not given)	0	83*	-1	1	11	19
Cc1ccc(C(=O)Cn2nnc(-c3ccc(N)cc3)n2)cc1	0	73*	0	-1	16	10
Nc1nonc1-n1nnc(C(=O)N/N=C/c2cccs2)c1CN1CCc2ccccc21	0	-6	-1	2	x	x
Cc1nn(C)c(Cl)c1/C=C/C(=O)N1CCOCC1	0	-9	-12	0	x	x
COC(=O)C12CC3CC(CC(NC(=O)c4cc(-c5ccccc5)on4)(C3)C1)C2	0	-9	0	0	x	x
COCCCn1c(=O)/c(=C\c2ccc(Cl)cc2)s/c1=C(/C#N)C(=O)N1CCCC1	0	14	2	-2	x	x
Cc1ccc(S(=O)(=O)C(CNC(=O)C(C)C)c2cccs2)cc1 (stereo not given)	0	-8	1	-1	x	x
O=C(Nc1ccc(-c2cn[nH]c2)cc1)OCc1ccccc1	0	0	-14	-1	x	x
COc1cc(N2CCOCC2)ccc1Nc1cc(Nc2ccccc2C(=O)N(C)C)c(C(F)(F)F)cn1	0	27	-1	0	x	x
CC(=O)Nc1ccc(C2=N/C(=C/c3cccc([N+](=O)[O-])c3)C(=O)O2)cc1	0	58*	-2	0	5	-11
Fc1ccccc1CN1CCN(Cc2cccc(Oc3ccccc3)c2)CC1	0	72*	-6	0	6	3
CCN(CC)c1ccc(C(=O)Nc2sc3c(c2C#N)CCCC3)cc1	0	-10	-1	-1	x	x
CCOc1ccc(S(=O)(=O)NCc2ccco2)c(C)c1C	0	-1	-9	-1	x	x
Cc1cc(C(=O)N=c2sc3cc4c(cc3n2C)OCCO4)no1	0	76*	-23	0	2	-6
Nc1cccc(-c2cc(NC3CC3)nc(N)n2)c1	0	-12	-35	1	x	x
COc1cc(C(=O)Nc2ccc(O)cc2)cc(OC)c1OC	0	-5	10	3	x	x
C=C1c2cccc(O)c2C(O)=C2C(=O)[C@]3(O)C(O)=C(C(N)=O)C(=O)[C@@H](N(C)C)[C@@H]3[C@@H](O)[C@H]12	0	54*	-7	0	41*!	6	AlphaScreen DR=>6.5
SMILES	FBW7 act	MITF inh	TEAD-YAP block	GPR151 ag	MITF inh conf	AlphaScreen intf2	others
O=C(/C=C/c1ccco1)OCC(=O)N1CCCC1	0	17	3	3	x	x
CCOc1ccc(S(=O)(=O)NC2CCCCC2)cc1-c1nc2c(C(C)(C)C)nn(C)c2c(=O)[nH]1	0	77*	-3	-1	9	10
COc1ccc(NS(=O)(=O)c2ccc3c(c2)OCCO3)c(OC)c1	0	85*	9	0	-2	-2
C=CCN1C(=O)/C(=C\c2cccc([N+](=O)[O-])c2)SC1=S	0	25	6	-1	x	x
COc1ccccc1-n1c(=S)sc2c(=O)n(-c3ccccc3)c(SCC(=O)c3ccc(Cl)cc3)nc21	0	68*	-9	0	0	0
O=C(NCCSCc1cccc(Cl)c1)c1c(Cl)cccc1Cl	0	8	5	-1	x	x
CCCCc1ccc(NC(=O)COc2ccc(C)c(C)c2)cc1	0	7	1	0	x	x
COc1cc(OC)cc(-c2ncc3ccccn23)c1	-1	67*	0	0	2	15
O=C1CCCC2=C1C(c1cccc(Br)c1)Nc1ccccc1N2 (stereo not given)	0	14	-2	0	x	x
COc1ccccc1C(=O)Nc1cccc(N2CCC(NCCn3ccnc3)CC2)c1	0	-5	-5	2	x	x
CCOc1ccccc1OCCCN1CCN(CC)CC1	0	67*	1	0	9	13
O=C(NCCNC(=O)c1ccn[nH]1)c1ccn[nH]1	0	2	5	-1	x	x
O=C1CCCN1CCn1cnc2c(NCc3nc4ccccc4[nH]3)nc(Nc3ccccc3)nc21	0	52*	10	-1	1	8
CCN1CCN(C/C=C/c2ccccc2[N+](=O)[O-])CC1	0	60*	10	0	-1	2
Cc1cccc(C)c1NC(=O)C1c2cccc[n+]2CC(=O)N1CCO (stereo not given)	0	-11	-1	1	x	x
COc1ccc(Br)cc1CN1CCN(C(=O)c2cccs2)CC1	0	64*	1	0	-8	-6
COc1ccc(CN2CCN(Cc3ccccc3F)CC2)cc1OCc1ccccc1	0	80*	-7	-1	2	2
CC(=O)Nc1cccc(NC(=O)CSc2ccc(-c3ccccn3)nn2)c1	0	84*	-8	1	79*	100*
O=C(Nc1cccc(F)c1)Nc1ccnn1C1CCN(CCO)CC1	0	0	-2	0	x	x
COc1cccc2cc(-c3csc(NC(C)=O)n3)c(=O)oc12	0	-1	-9	2	x	x
COc1ccc(I)cc1S(=O)(=O)N1CCN(Cc2ccccc2)CC1	0	3	4	1	x	x
O=C(O)c1cc(NN=C2CCCC2)ccc1Cl	-1	72*	-21	1	73*	1	AlphaScreen DR=>7.2
Cc1cccc(C)c1NC(=O)C(Cc1c[nH]c2ccccc12)NC(=O)OC(C)(C)C (stereo not given)	0	63*	-1	1	9	11
Cc1cc(Cl)c(OCCOCCN2CCN(C)CC2)c(Br)c1	0	77*	1	0	16	17
CN=C1SC(C(=O)Nc2ccc(C(=O)OC)cc2)CC(=O)N1C (stereo not given)	0	-8	1	-1	x	x
Cc1cccc(CN2CCN(C(=O)c3ccc(F)cc3)CC2)c1	1	68*	6	-1	17	11
Fc1cccc(CN2CCN(Cc3ccccn3)CC2)c1	0	71*	-6	0	11	25
COc1cc(Nc2nc(Nc3ccccc3)c3ncn(-c4ccsc4)c3n2)cc(OC)c1OC	0	8	4	-2	x	x
